# Source: PubChem BioAssay (NCI)
# Where “and” joins values, the source holds several entries; their conditions need not be identical. Equal entries are not always repeated. The panel holds about 83,000 compounds, 20% with a hit somewhere; the sample as a whole holds those more often.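 Single-concentration screen, 48 h exposure, 96-well plates. Endpoint: percent growth. Below 10 = active.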 Calls of active or inactive are those of the source.
# What was measured:
# Experiment in all cases: NCI-60 one-dose screen, 48 h (100 = growth as untreated, 0 = no growth, -100 = all killed)
# HCT-15 colon = system: HCT-15 colon
# HT29 colon = system: HT29 colon
# SNB-75 CNS = system: SNB-75 CNS
# SNB-19 CNS = system: SNB-19 CNS
# U251 CNS = system: U251 CNS
# PC-3 prostate = system: PC-3 prostate
# SK-MEL-5 melanoma = system: SK-MEL-5 melanoma
# UACC-62 melanoma = system: UACC-62 melanoma
# LOX IMVI melanoma = system: LOX IMVI melanoma
# SK-MEL-28 melanoma = system: SK-MEL-28 melanoma
# SK-MEL-2 melanoma = system: SK-MEL-2 melanoma
# EKVX NSCLC = system: EKVX NSCLC
# SN12C renal = system: SN12C renal
# UO-31 renal = system: UO-31 renal
# TK-10 renal = system: TK-10 renal
# ACHN renal = conditions: 10 µM unless noted
# CAKI-1 renal = conditions: 10 µM unless noted
# A498 renal = system: A498 renal
# CCRF-CEM leukemia = system: CCRF-CEM leukemia
# MOLT-4 leukemia = system: MOLT-4 leukemia
smiles,measurement,setting,value
CC[C@]12CN3CCc4c([nH]c5ccccc45)[C@@](C(=O)OC)(c4cc5c(cc4OC)N(C)[C@H]4[C@@](O)(C(=O)OC)[C@H](OC(C)=O)[C@]6(CC)C=CCN7CC[C@]54[C@@H]76)CC(C3)[C@H]1O2 (stereo not given in full),growth,HCT-15 colon; 10 µM unless noted,29% (inactive)
same,growth,HT29 colon; 10 µM unless noted,2.74% (active)
same,growth,SNB-75 CNS; 10 µM unless noted,-2.51% (active)
same,growth,SNB-19 CNS; 10 µM unless noted,26.9% (inactive)
same,growth,U251 CNS; 10 µM unless noted,16% (inactive)
same,growth,PC-3 prostate; 10 µM unless noted,15.5% (inactive)
same,growth,SK-MEL-5 melanoma; 10 µM unless noted,-26.4% (active)
same,growth,UACC-62 melanoma; 10 µM,26.6% (inactive)
same,growth,UACC-62 melanoma; 100 µM,94.4% (inactive) and -98.3% (active)
same,growth,LOX IMVI melanoma; 10 µM unless noted,19.5% (inactive)
same,growth,SK-MEL-28 melanoma; 10 µM unless noted,60.2% (inactive)
same,growth,SK-MEL-2 melanoma; 10 µM unless noted,31% (inactive)
same,growth,EKVX NSCLC; 10 µM unless noted,28.4% (inactive)
same,growth,SN12C renal; 10 µM unless noted,29.1% (inactive)
same,growth,UO-31 renal; 10 µM unless noted,32.8% (inactive)
same,growth,TK-10 renal; 10 µM,27.6% (inactive)
same,growth,TK-10 renal; 100 µM,88% (inactive) and -96.5% (active)
same,growth,ACHN renal,40.5% (inactive)
same,growth,CAKI-1 renal,38.9% (inactive)
same,growth,A498 renal; 10 µM unless noted,-12.3% (active)
same,growth,CCRF-CEM leukemia; 10 µM unless noted,5.37% (active)
same,growth,MOLT-4 leukemia; 10 µM unless noted,25.7% (inactive)
O=C(/C=C/c1cccc(Oc2ccc(Cl)cc2)c1)c1ccccc1,growth,HCT-15 colon; 10 µM,80.8% (inactive)
same,growth,HCT-15 colon; 100 µM,-72.6% (active)
same,growth,HT29 colon; 10 µM,84.2% (inactive)
same,growth,HT29 colon; 100 µM,-67% (active)
same,growth,SNB-75 CNS; 10 µM,82.8% (inactive)
same,growth,SNB-75 CNS; 100 µM,-94.8% (active)
same,growth,SNB-19 CNS; 10 µM,90.5% (inactive)
same,growth,SNB-19 CNS; 100 µM,-77.3% (active)
same,growth,U251 CNS; 10 µM,76% (inactive)
same,growth,U251 CNS; 100 µM,-100% (active)
same,growth,PC-3 prostate; 10 µM,84.5% (inactive)
same,growth,PC-3 prostate; 100 µM,-72.3% (active)
same,growth,SK-MEL-5 melanoma; 10 µM,105% (inactive)
same,growth,SK-MEL-5 melanoma; 100 µM,-97.3% (active)
same,growth,UACC-62 melanoma; 10 µM,100% (inactive)
same,growth,UACC-62 melanoma; 100 µM,-71.9% (active)
same,growth,LOX IMVI melanoma; 10 µM,38.2% (inactive)
same,growth,LOX IMVI melanoma; 100 µM,-99.3% (active)
same,growth,SK-MEL-28 melanoma; 10 µM,101% (inactive)
same,growth,SK-MEL-28 melanoma; 100 µM,-82.2% (active)
same,growth,SK-MEL-2 melanoma; 10 µM,109% (inactive)
same,growth,SK-MEL-2 melanoma; 100 µM,-59.8% (active)
same,growth,EKVX NSCLC; 10 µM,110% (inactive)
same,growth,EKVX NSCLC; 100 µM,-79.6% (active)
same,growth,SN12C renal; 10 µM,111% (inactive)
same,growth,SN12C renal; 100 µM,-63.7% (active)
same,growth,UO-31 renal; 10 µM,86.2% (inactive)
same,growth,UO-31 renal; 100 µM,-99.8% (active)
same,growth,TK-10 renal; 10 µM,105% (inactive)
same,growth,TK-10 renal; 100 µM,-99.2% (active)
same,growth,ACHN renal,99.3% (inactive)
same,growth,A498 renal; 10 µM,99.2% (inactive)
same,growth,A498 renal; 100 µM,-95.3% (active)
same,growth,CCRF-CEM leukemia; 10 µM unless noted,-10.5% [100 µM] (active)
CC12OC(CC(O)C1O)n1c3ccccc3c3c4c(c5c6ccccc6n2c5c31)C(=O)N(CCN1CCOCC1)C4=O (stereo not given),growth,HCT-15 colon; 10 µM unless noted,9.81% (active)
same,growth,HT29 colon; 10 µM unless noted,2.31% (active)
same,growth,SNB-75 CNS; 10 µM unless noted,-5.19% (active)
same,growth,SNB-19 CNS; 10 µM unless noted,8.99% (active)
same,growth,U251 CNS; 10 µM unless noted,3.67% (active)
same,growth,PC-3 prostate; 10 µM unless noted,7.32% (active)
same,growth,SK-MEL-5 melanoma; 10 µM unless noted,-44.5% (active)
same,growth,UACC-62 melanoma; 10 µM unless noted,-52% (active)
same,growth,LOX IMVI melanoma; 10 µM unless noted,-61.1% (active)
same,growth,SK-MEL-28 melanoma; 10 µM unless noted,34.6% (inactive)
same,growth,SK-MEL-2 melanoma; 10 µM unless noted,12.6% (inactive)
same,growth,EKVX NSCLC; 10 µM unless noted,32% (inactive)
same,growth,SN12C renal; 10 µM unless noted,10.3% (inactive)
same,growth,UO-31 renal; 10 µM unless noted,-9.86% (active)
same,growth,TK-10 renal; 10 µM unless noted,-11.1% (active)
same,growth,ACHN renal,-59.7% (active)
same,growth,CAKI-1 renal,2.22% (active)
same,growth,A498 renal; 10 µM unless noted,-15.3% (active)
same,growth,CCRF-CEM leukemia; 10 µM unless noted,16.4% (inactive)
CCCN1C(=O)/C(=c2\sc3n(c2=O)C2C(NN=3)N(CC)C(=O)N2CC)c2ccccc21 (stereo not given),growth,HCT-15 colon; 10 µM unless noted,12.5% (inactive)
same,growth,HT29 colon; 10 µM unless noted,3.33% (active)
same,growth,SNB-75 CNS; 10 µM unless noted,17.2% (inactive)
same,growth,SNB-19 CNS; 10 µM unless noted,27.7% (inactive)
same,growth,U251 CNS; 10 µM unless noted,17.6% (inactive)
same,growth,PC-3 prostate; 10 µM unless noted,32.9% (inactive)
same,growth,SK-MEL-5 melanoma; 10 µM unless noted,14.3% (inactive)
same,growth,UACC-62 melanoma; 10 µM unless noted,24.7% (inactive)
same,growth,LOX IMVI melanoma; 10 µM unless noted,17.1% (inactive)
same,growth,SK-MEL-28 melanoma; 10 µM unless noted,48.1% (inactive)
same,growth,SK-MEL-2 melanoma; 10 µM unless noted,55% (inactive)
same,growth,EKVX NSCLC; 10 µM unless noted,52.4% (inactive)
same,growth,SN12C renal; 10 µM unless noted,23.1% (inactive)
same,growth,UO-31 renal; 10 µM unless noted,33.6% (inactive)
same,growth,TK-10 renal; 10 µM unless noted,73.9% (inactive)
same,growth,ACHN renal,33.1% (inactive)
same,growth,CAKI-1 renal,33.8% (inactive)
same,growth,A498 renal; 10 µM unless noted,5.22% (active)
same,growth,CCRF-CEM leukemia; 10 µM unless noted,13.6% (inactive)
O=c1c2c([nH]c3ccccc13)CCCC2,growth,HCT-15 colon; 10 µM unless noted,94.8% (inactive) and 23.8% (inactive)
same,growth,HT29 colon; 10 µM unless noted,102% (inactive) and 2.59% (active)
same,growth,SNB-75 CNS; 10 µM unless noted,33.5% (inactive)
same,growth,SNB-19 CNS; 10 µM unless noted,102% (inactive) and 56.9% (inactive)
same,growth,U251 CNS; 10 µM unless noted,97.4% (inactive) and 24.3% (inactive)
same,growth,PC-3 prostate; 10 µM unless noted,85.3% (inactive) and 57.9% (inactive)
same,growth,SK-MEL-5 melanoma; 10 µM unless noted,99.3% (inactive) and 37.5% (inactive)
same,growth,UACC-62 melanoma; 10 µM unless noted,89.6% (inactive) and 53.7% (inactive)
same,growth,LOX IMVI melanoma; 10 µM unless noted,102% (inactive) and 37.3% (inactive)
same,growth,SK-MEL-28 melanoma; 10 µM unless noted,106% (inactive) and 53.8% (inactive)
same,growth,SK-MEL-2 melanoma; 10 µM unless noted,103% (inactive) and -12% (active)
same,growth,EKVX NSCLC; 10 µM unless noted,103% (inactive)
same,growth,SN12C renal; 10 µM unless noted,95.8% (inactive) and 56.5% (inactive)
same,growth,UO-31 renal; 10 µM unless noted,87.6% (inactive) and 50.4% (inactive)
same,growth,TK-10 renal; 10 µM unless noted,104% (inactive) and 62.2% (inactive)
same,growth,ACHN renal,96.5% (inactive) and 57.9% (inactive)
same,growth,CAKI-1 renal,98.6% (inactive) and 54.6% (inactive)
same,growth,A498 renal; 10 µM unless noted,102% (inactive) and 49.1% (inactive)
same,growth,CCRF-CEM leukemia; 10 µM unless noted,-32.1% (active) and 37.1% (inactive)
CCN(Cc1ccccc1)c1ccc(/C=C2\COc3ccccc3C2=O)cc1,growth,HCT-15 colon; 10 µM,94% (inactive)
same,growth,HCT-15 colon; 100 µM,23.6% (inactive)
same,growth,HT29 colon; 10 µM,99.7% (inactive)
same,growth,HT29 colon; 100 µM,5.56% (active)
same,growth,SNB-75 CNS; 10 µM,93.2% (inactive)
same,growth,SNB-75 CNS; 100 µM,57.6% (inactive)
same,growth,SNB-19 CNS; 10 µM,98.9% (inactive)
same,growth,SNB-19 CNS; 100 µM,50.4% (inactive)
same,growth,U251 CNS; 10 µM,96% (inactive)
same,growth,U251 CNS; 100 µM,19.1% (inactive)
same,growth,PC-3 prostate; 10 µM,87.1% (inactive)
same,growth,PC-3 prostate; 100 µM,26.5% (inactive)
same,growth,SK-MEL-5 melanoma; 10 µM,102% (inactive)
same,growth,SK-MEL-5 melanoma; 100 µM,6.96% (active)
same,growth,UACC-62 melanoma; 10 µM,87% (inactive)
same,growth,UACC-62 melanoma; 100 µM,31% (inactive)
same,growth,LOX IMVI melanoma; 10 µM,96.3% (inactive)
same,growth,LOX IMVI melanoma; 100 µM,37.5% (inactive)
same,growth,SK-MEL-28 melanoma; 10 µM,99.9% (inactive)
same,growth,SK-MEL-28 melanoma; 100 µM,53.1% (inactive)
same,growth,SK-MEL-2 melanoma; 10 µM,102% (inactive)
same,growth,SK-MEL-2 melanoma; 100 µM,21.8% (inactive)
same,growth,EKVX NSCLC; 10 µM,102% (inactive)
same,growth,EKVX NSCLC; 100 µM,36.9% (inactive)
same,growth,SN12C renal; 10 µM,94.5% (inactive)
same,growth,SN12C renal; 100 µM,53.2% (inactive)
same,growth,UO-31 renal; 10 µM,83.8% (inactive)
same,growth,UO-31 renal; 100 µM,18.6% (inactive)
same,growth,TK-10 renal; 10 µM,119% (inactive)
same,growth,TK-10 renal; 100 µM,53.3% (inactive)
same,growth,ACHN renal,101% (inactive)
same,growth,A498 renal; 10 µM,91.3% (inactive)
same,growth,A498 renal; 100 µM,40.2% (inactive)
same,growth,CCRF-CEM leukemia; 10 µM,104% (inactive)
same,growth,CCRF-CEM leukemia; 100 µM,15% (inactive)
same,growth,MOLT-4 leukemia; 10 µM,78.6% (inactive)
same,growth,MOLT-4 leukemia; 100 µM,10.5% (inactive)
